# Source: PubChem BioAssay (EPA / NIEHS)
# The source made the active and inactive calls. Rule for the calls: active = hit-call score of the fitted dose curve at least 0.9, where 1 is the maximum; inactive = score below 0.9.
# Assay: APR_HepG2_MitoMembPot_72hr: Apredica 72-hour HepG2 Assay for Mitochondrial Membrane Potential (AID 2282917)
# Conditions: imaging, actives raise or lower the signal
# Outline: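 HepG2 cells dosed 72 hr with compound at 0.39–200 uM in duplicate, 0.5% v/v DMSO final. Mitochondria stained with 250 nM MitoTracker Red CMXRos for 30 min before formaldehyde fixation, imaged by high-content fluorescence; bidirectional fit versus DMSO.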
Compound,outcome,AC50
CN1COCN(Cc2cnc(Cl)s2)C1=N[N+](=O)[O-],inactive,
O=C(O)c1cc(Oc2ccc(C(F)(F)F)cc2Cl)ccc1[N+](=O)[O-],inactive,
Nc1c(Cl)cc([N+](=O)[O-])cc1Cl,inactive,
CSc1nc(NC(C)C)nc(NC(C)C)n1,inactive,
COP(=O)(NC(C)=O)SC (stereo unspecified),inactive,
CCOP(=S)(OCC)OC(Cl)C(Cl)(Cl)Cl (stereo unspecified),inactive,
COc1cc(OC)nc(Sc2cccc(Cl)c2C(=O)O)n1,inactive,
CC1=NNC(=O)N(/N=C/c2cccnc2)C1,inactive,
CCC(=O)Nc1ccc(Cl)c(Cl)c1,inactive,
COc1cccc(C(=O)NN(C(=O)c2cc(C)cc(C)c2)C(C)(C)C)c1C,inactive,
CCCSP(=O)(OCC)Oc1ccc(Br)cc1Cl (stereo unspecified),inactive,
COc1ccc(C(=CC(=O)N2CCOCC2)c2ccc(Cl)cc2)cc1OC,inactive,
S=C1NCCN1,inactive,
CC(C)[C@H](C(=O)O[C@H](C#N)c1cccc(Oc2ccccc2)c1)c1ccc(Cl)cc1,inactive,
CCOP(=S)(OCC)Oc1ccc([N+](=O)[O-])cc1,inactive,
Nc1nc(N)nc(NC2CC2)n1,inactive,
CCCSP(=O)(OCC)SCCC,inactive,
FC(F)C(F)(F)OCC(Cn1cncn1)c1ccc(Cl)cc1Cl (stereo unspecified),inactive,

Compound,outcome,AC50
CC1(C(=O)Nc2ccc(O)c(Cl)c2Cl)CCCCC1,inactive,
CN(C)[C@@H]1C(=O)C(C(N)=O)=C(O)[C@@]2(O)C(=O)C3=C(O)c4c(O)cccc4[C@@](C)(O)[C@H]3[C@H](O)[C@@H]12,inactive,
CNC(=O)Oc1cccc2c1OC(C)(C)O2,inactive,
CSC1=N[C@@](C)(c2ccccc2)C(=O)N1Nc1ccccc1,inactive,
CC(C)=CC1C(C(=O)OCN2C(=O)C3=C(CCCC3)C2=O)C1(C)C (stereo unspecified),inactive,
CC[C@H](C)[C@H]1O[C@]2(C=C[C@@H]1C)C[C@@H]1C[C@@H](C/C=C(\C)[C@@H](O[C@H]3C[C@H](OC)[C@@H](O[C@H]4C[C@H](OC)[C@@H](NC)[C@H](C)O4)[C@H](C)O3)[C@@H](C)/C=C/C=C3\CO[C@@H]4[C@H](O)C(C)=C[C@@H](C(=O)O1)[C@]34O)O2,,0.16 µM (active)
N#CSCSC#N,inactive,
COP(=O)(OC)C(O)C(Cl)(Cl)Cl (stereo unspecified),inactive,
Cc1ccn2nc(S(=O)(=O)Nc3c(F)cccc3F)nc2n1,inactive,
CCC(CC)Nc1c([N+](=O)[O-])cc(C)c(C)c1[N+](=O)[O-],inactive,
CCCCOC(=O)c1ccccc1C(=O)O,inactive,
CCCOc1nn(C(=O)NS(=O)(=O)c2ccccc2C(=O)OC)c(=O)n1C,inactive,
C[N+]1(C)CCCCC1,inactive,
CC(C)N(C(=O)SCC(Cl)=C(Cl)Cl)C(C)C,inactive,
CCOP(=S)(OCC)Oc1ccc2c(C)c(Cl)c(=O)oc2c1,inactive,
CCc1cccc(CC)c1N(COC)C(=O)CCl,,31.1 µM (active)
CCOC(=O)COc1cc(-c2nn(C)c(OC(F)F)c2Cl)c(F)cc1Cl,inactive,
CCOP(=O)(OCC)Oc1cc(C)nc(C(C)C)n1,inactive,
